Screening data: PubChem BioAssay, National Center for Advancing Translational Sciences (NCATS)
FLuc modulator – firefly luciferase modulation, counter-screen for miR-21 project. P08659. purified FLuc, Km substrates, luminescence inhibition. Potency, µM (highest dose often 57.5 µM), for the others: at the highest dose activity change, negative = inhibition, actives largely listed as inhibitors. 360,000 tested, 6.9% active. AID 588342;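 further: plate controls were vehicle for no effect and reference inhibitor for full effect; nearly all actives have a fitted effect of over 55% in size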
Target sequence (P08659 whole entry, looked up): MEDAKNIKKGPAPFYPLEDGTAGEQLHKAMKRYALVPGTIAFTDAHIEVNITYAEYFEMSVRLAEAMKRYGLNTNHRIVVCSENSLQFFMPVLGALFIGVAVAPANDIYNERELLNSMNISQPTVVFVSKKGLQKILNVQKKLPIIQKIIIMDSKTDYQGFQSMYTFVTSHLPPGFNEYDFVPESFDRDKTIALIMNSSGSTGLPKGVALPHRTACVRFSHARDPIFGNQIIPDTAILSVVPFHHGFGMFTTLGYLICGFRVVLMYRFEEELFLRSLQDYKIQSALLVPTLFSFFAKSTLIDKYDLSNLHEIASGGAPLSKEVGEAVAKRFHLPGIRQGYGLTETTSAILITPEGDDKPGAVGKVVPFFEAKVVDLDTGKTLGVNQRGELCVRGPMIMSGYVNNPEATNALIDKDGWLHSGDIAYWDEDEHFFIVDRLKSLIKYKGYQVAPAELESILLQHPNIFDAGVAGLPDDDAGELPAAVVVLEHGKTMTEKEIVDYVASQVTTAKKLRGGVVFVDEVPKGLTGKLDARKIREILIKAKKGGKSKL
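Purified P. pyralis luciferase (10nM final) with 10uM D-luciferin and 10uM ATP (Km levels) in 50mM Tris acetate pH 7.5, 10mM Mg acetate, 0.01% Tween-20, 0.05% BSA; qHTS 6-point titration, ~60 µM downward; luminescence read.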
ELG1 genotoxic – induces genotoxicity in HEK293T cells with luciferase-tagged ELG1; Potency, µM (highest dose often 46 µM), for the others: top-dose activity change, positive = activation, hits mostly activators; 330,000 tested, 1.3% active; HEK293T ELG1-luciferase reporter, luminescence, 16 h; further: % of control where 0% means no effect; nearly all actives have a fitted effect of over 60% in size
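After overnight (16 hr) compound treatment at 37 °C, ELG1-luciferase HEK293T cells were lysed with ONE-Glo; luminescence quantified 30 min later at room temperature.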
NPC1 prom act – activators of NPC1 promoter. Huh7 NPC1 promoter luciferase reporter, 24 h. Potency, µM (doses to about 9.22 µM), without a hit: at the highest dose activation, usual class: activators. 320,000 tested, 2.4% active; further: % of control where 0% means no effect; nearly all actives have a fitted effect of over 60% in size
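Quantitative HTS used a cell-based reporter: Huh7 cells stably bearing the NPC1 promoter upstream of luciferase were treated with compounds for 24 h, and promoter activation was read as luminescence.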
Rab9 prom act – activators of Rab9 promoter. Huh7 Rab9 promoter-luciferase reporter, luminescence, 24 h. Potency, µM (series often up to 9.22 µM), inactives show at the highest dose activation, negative = inhibition, usual class: activators. 320,000 tested, 2.8% active. AID 485297; further: % of control where 0% means no effect; nearly all actives have a fitted effect of over 60% in size
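Huh7 reporter line, Rab9 promoter upstream of luciferase. Compound exposure 24 h at 37 °C in reduced-serum medium with 10% FBS. Read-out: luminescence.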
ELG1 repair inh – inhibitors of ELG1-dependent DNA repair in HEK293T cells; 330,000 tested, 2.3% active; Potency, µM (series often up to 46.1 µM), without a hit: at the highest dose activity change, negative = inhibition, most hits filed as inhibitors; HEK293T ELG1-luciferase reporter, luminescence, 16 h; DNA damage induced by 5-fluorouridine; further: on the % scale 0 is the no-effect control and ±100 the full control effect; nearly all actives have a fitted effect of over 55% in size
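Reporter activity after DNA damage by 5-fluorouridine is monitored. Compound-treated cells incubate 16 hr at 37 °C, then ONE-Glo is added for 30 min before luminescence reading.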
SMN2 splice enh – enhancers of SMN2 splice variant expression; HEK293 SMN2-luciferase splicing reporter, luminescence, 30-36 h; Potency, µM (doses to about 46.1 µM), for inactives: top-dose activity change, positive = activation, actives largely listed as activators; 210,000 tested, 2.8% active; further: % of control where 0% means no effect; nearly all actives have a fitted effect of over 55% in size
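HEK293 cells carry an SMN2 […]–luciferase reporter in which exon 7 inclusion puts luciferase in frame. Cells were plated 10-12 h before compound addition, then incubated 30-36 h at 37C. ONE-Glo luminescence was read; sodium butyrate at 4.5 mM final served as control.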
Active calls of the source: *; ? = inconclusive; . = not tested or not shown; ! = not active in a repeat; [ ] = another dose, or the depositor's remark. The list is not random: actives were taken first. Their share in the collection is about 9.4%. The call rests on the fitted dose curve; in most records, active means well fitted curve in the direction sought with a large enough effect; inconclusive means small, poorly fitted or top-dose-only effect, or another doubt; inactive means no such curve, though single readings can be large; an effect the other way counts as inactive or inconclusive. Potency means the concentration at half of the fitted maximal effect.

SMILES	FLuc modulator	ELG1 genotoxic	NPC1 prom act	Rab9 prom act	ELG1 repair inh	SMN2 splice enh
CC(C)[C@H](NC(=O)c1ccco1)C(=O)OCC(=O)c1ccc2c(c1)NC(=O)CO2	?	-3%	-2%	1%	-8%	4%
Cc1ccc(SCC(=O)Nc2ccccc2C(=O)O)cc1	8.5µM*	17%	?	?	?	?
Cc1ccc(Cl)cc1-n1ncc2c(Nc3ccc4c(c3)OCCO4)ncnc21	11µM*	.	.	.	.	.
Clc1ccc(-c2cc(-c3ccccc3)on2)cc1	0.85µM*	?	1.4µM*	1.3µM*	?	.
CS(=O)(=O)c1ccc(Cl)c(NC(=O)COC(=O)CNC(=O)c2sc3ccccc3c2Cl)c1	15µM*	-4%	0%	-1%	9%	.
Cn1c(Oc2ccccc2)nc2c1c(=O)n(Cc1ccc(Cl)cc1Cl)c(=O)n2C	6%	.	.	.	.	-9%
O=C(Nc1ccc2[nH]c3c(c2c1)CCCC3)c1ccco1	?	4%	11%	8%	4.5µM*	?
CC(=O)c1ccc(NC(=O)c2cc3nc4c(c(C(F)(F)F)n3n2)CCCC4)cc1	?	11%	23%	?	?	20%
CCOc1cc(CNC(=O)Cn2ncn3c(cc4cc(F)ccc43)c2=O)cc(OCC)c1OCC	2%	.	.	.	.	2%
COc1ccc(NC(=O)c2csc3c2CCCCC3)cc1	5.4µM*	.	.	.	.	7.9µM*
COc1ccc(-c2cc(=O)c3cc(OC)ccc3o2)cc1	0.21µM*	?	0.5µM*	0.25µM*	?	0.89µM*!
CC(C)Oc1ccc(C(=O)Nc2ccc(-c3nc4ccccc4s3)cc2)cc1	-4%	.	.	.	.	.
O=C(O)CSc1nc(-c2cccs2)cc(C(F)(F)F)n1	-14%	0%	-4%	6%	-14%	-6%
COc1ccccc1C(=O)Nc1nnc(S(=O)(=O)N2CCCCC2)s1	-10%	4%	0%	2%	?	.
CC(C)[n+]1ccn(C2=C([O-])c3ccccc3C(=O)/C2=N\S(=O)(=O)c2ccccc2)c1	-2%	-13%	2%	-1%	23µM*	.
COc1cccc(C(=O)COc2cccc(NC(=O)c3cccc([N+](=O)[O-])c3)c2)c1	?	-13%	-3%	-2%	13µM*	-43%
CCOc1ccccc1C(=O)N/N=C/c1cccc2cccnc12	?	0%	2%	0%	?	-8%
Cc1ccc(Cl)cc1NC(=O)Cn1c(=O)n(CCCS(=O)(=O)C2CCCCC2)c(=O)c2ccccc21	-13%	.	.	.	.	-11%
Cc1ccc(C)c(-n2cc(-c3ccccc3)nc2SCC(=O)Nc2ccccc2)c1	4%	.	.	.	.	.
CCC(C)Sc1ccc(-c2nc3ccc(C)cn3c2NCc2ccccc2)cc1OC (stereo not drawn)	15µM*	-7%	-7%	-3%	?	.
CCc1ccc(NC(=O)CSc2nnnn2C)cc1	24µM*	13%[9.26 µM]	?	?	?	.
CC1CCN(CCCNC(=O)COc2cc(=O)n(C)c3ccccc23)CC1	2%	1%	-9%	4%	?	11%
COC(=O)N/N=C/c1cc(C)n(-c2ccc(F)cc2)c1C	24µM*	?	0%	21%	?	28%
O=C(c1cn(-c2ccccc2)nc1-c1cccs1)N1CCOCC1	?	1%	-1%	-4%	1%	-8%
CN1CCN(/N=C/c2ccc(Br)cc2)CC1	?	?	?	?	?	25%
SMILES	FLuc modulator	ELG1 genotoxic	NPC1 prom act	Rab9 prom act	ELG1 repair inh	SMN2 splice enh
C/C(CCC(C)C)=N\Nc1cc(C)c2ccccc2n1	12µM*	-1%	-9%	4%	5%	2%
Cc1csc(NC(=O)c2nc3nccc(C)n3n2)n1	?	?	?	?	?	14%
CCOC(=O)Cc1c(C)nc2c(-c3ccccc3)c(-c3ccccc3)[nH]n2c1=O	-12%	-4%	2%	0%	0%	4.5µM*
CC(=O)c1c(C)n(-c2ccc(Br)cc2)c2ccc(O)cc12	-1%	-9%	0%	-1%	-15%	.
COc1ccc(N2CCN(CC(=O)c3ccccc3)CC2)cc1	-3%	1%	0%	5%	3%	.
CCOC(=O)Cn1cnc2c(cnn2-c2ccc(Cl)cc2)c1=O	?	3%	21%	?	?	.
COc1ccccc1NC(=S)NC(=O)/C=C/c1ccco1	-15%	0%	-3%	3%	-4%	1%
O=C(Cc1ccccc1)Nc1ccc(C(=O)NCc2ccccc2)cc1	-1%	4%	-3%	0%	2%	.
COc1cc(C)c(C(=O)Oc2cc(C)c(C(=O)O)c(O)c2)c(O)c1	19µM*	5%	-2%	7%	11%	.
O=C(NCCc1c[nH]c2ccccc12)/C(=C\c1cccs1)NC(=O)c1ccccc1	3%	-4%	-4%	-1%	-20%	4%
CCn1c(SCC(=O)N/N=C/c2c[nH]c3ccccc23)nnc1-c1ccc(C(C)(C)C)cc1	?	-11%	1%	-2%	18µM*	-40%
Cc1cc(C(=O)N(C)C)sc1-c1ccccc1	21µM*	?	?	28%	?	10µM*
Cc1ccc(CCNC(=O)c2cn(C)c3ccc(S(=O)(=O)N4CCC(C)CC4)cc3c2=O)cc1	4%	.	.	.	.	3%
Cc1cc2oc(=O)cc(COC(=O)c3n[nH]c4ccccc34)c2cc1C	?	?	?	18%	-5%	?
Cc1ccc(-c2cc(C(F)(F)F)n3ncc(-c4ccccc4)c3n2)cc1	0%	.	.	.	.	12%
COc1ccc(CCNC(=O)Cn2cc(S(=O)(=O)Cc3ccccc3F)c3ccccc32)cc1OC	-4%	.	.	.	.	.
Cc1nc(/C(N)=N/OC(=O)c2ccccc2Cl)c(C(F)(F)F)o1	11µM*	?	?	?	?	.
COc1ccc(/C=C2\SC(=S)N(CCC(=O)N3CCCCC3CCO)C2=O)cc1 (stereo not drawn)	?	-9%	-1%	-6%	?	.
